# Data published in PubChem BioAssay (NCI).
# The panel holds about 83,000 compounds, 20% with a hit somewhere; the sample as a whole holds those more often.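 Activity criterion: percent growth below 10, measured after cells in 96-well plates were exposed to a single compound concentration for 48 hours.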 Values without a mark were called inactive. The source made the active and inactive calls.
# Assays:
# Assay in all cases: NCI-60 one-dose screen, 48 h (100 = growth as untreated, 0 = no growth, -100 = all killed)
# Conditions in all cases: 10 µM unless noted
# NCI-H23 lung = system: NCI-H23 lung
# NCI-H226 lung = system: NCI-H226 lung
# NCI-H322M lung = system: NCI-H322M lung
# HOP-62 NSCLC = system: HOP-62 NSCLC
# NCI-H460 lung = system: NCI-H460 lung
# HOP-92 NSCLC = system: HOP-92 NSCLC
# NCI-H522 lung = system: NCI-H522 lung
# A549/ATCC NSCLC = system: A549/ATCC NSCLC
# 786-0 renal = system: 786-0 renal
# COLO 205 colon = system: COLO 205 colon
# DU-145 prostate = system: DU-145 prostate
# K-562 leukemia = system: K-562 leukemia
# MALME-3M melanoma = system: MALME-3M melanoma
# MDA-MB-231 breast = system: MDA-MB-231 breast
# RXF 393 renal = system: RXF 393 renal
# SF-268 CNS = system: SF-268 CNS
# SF-295 CNS = system: SF-295 CNS
# SF-539 CNS = system: SF-539 CNS
# UACC-257 melanoma = system: UACC-257 melanoma
# M14 melanoma = system: M14 melanoma
SMILES,growth (NCI-H23 lung),growth (NCI-H226 lung) [%],growth (NCI-H322M lung) [%],growth (HOP-62 NSCLC),growth (NCI-H460 lung),growth (HOP-92 NSCLC),growth (NCI-H522 lung),growth (A549/ATCC NSCLC),growth (786-0 renal),growth (COLO 205 colon),growth (DU-145 prostate),growth (K-562 leukemia),growth (MALME-3M melanoma),growth (MDA-MB-231 breast),growth (RXF 393 renal),growth (SF-268 CNS),growth (SF-295 CNS),growth (SF-539 CNS),growth (UACC-257 melanoma),growth (M14 melanoma)
O=[N+]([O-])c1cnc(N2CCN(CC3CC3)CC2)nc1N1CCN(CC2CC2)CC1,95.4%,81.3,88.8,108%,102%,74%,93.9%,104%,94.8%,97.1%,101%,102%,97.7%,99.9%,73.1%,87.7%,99.5%,90.8%,108%,98.2%
N#C/C(=C\c1ccc(-c2ccc(Cl)c(Cl)c2)o1)c1nc(-c2ccco2)cs1,86.6%,81.5,79.8,79.9%,87.7%,109%,89.3%,113%,110%,106%,114%,113%,89.1%,84.1%,121%,97.2%,98.7%,101%,118%,99.3%
Nc1ccc(-c2cc3c(NCc4ccccc4)ncnc3s2)cc1,66.6%,65.9,60.7,92.1%,90.7%,85.5%,72.5%,70.9%,79.2%,108%,55.8%,61.8%,91.3%,86%,74.2%,86.9%,83.5%,86%,85.8%,103%
COc1cccc(-c2nn(C(C)(C)C)cc2-c2ccnc(NCCCNS(=O)(=O)c3cccc4ccccc34)c2)c1,109%,109,111,103%,104%,104%,95.6%,104%,103%,115%,107%,104%,114%,106%,109%,108%,101%,113%,110%,101%
O=C(/C=C/C=C/c1ccc2c(c1)OCO2)N/N=C\c1ccc(O)cc1O,30%,37.6,17.8,27.1%,14%,53.4%,21.1%,36.1%,29%,14%,44%,11.6%,40.3%,34.4%,57.9%,24.4%,13.8%,13.3%,28.5%,30.3%
CC(=O)O[C@H]1CC[C@]2(C)[C@H]3CC=C4[C@@H]5CC(C)(C)CC[C@]5(C(=O)NCCNCCN)CC[C@@]4(C)[C@]3(C)CC[C@H]2C1(C)C,70.1%,73.5,67.3,-86.7% (active),-69.8% (active),-45.3% (active),-86.9% (active),-71.1% (active),-95.3% (active),-92.7% (active),-45.3% (active),-47.2% (active),-71.2% (active),-66.5% (active),44.9%,74.3%,92.8%,70.3%,-42.3% (active),-81.4% (active)
COc1ccc(-c2cc(Nc3ccnc(N4CCOCC4)n3)on2)cc1,36.8%,31.8,47.1,40.9%,14.5%,74.8%,4.99% (active),30.4%,35.6%,2.68% (active),19.6%,13.1%,87.2%,57.9%,-6.95% (active),62.6%,39.3%,-31.9% (active),72.7%,26.9%
O=C(N=Nc1c(O)[nH]c2ccc(Br)cc12)c1cc(-c2ccccc2)on1,96.9%,99.8,108,102%,101%,96.8%,85%,103%,105%,125%,110%,109%,89.5%,100%,117%,100%,97.1%,97.6%,110%,104%
O=C(N/N=C/c1c[nH]c2ccccc12)c1cc(-c2ccccc2)on1,93.6%,87.6,82.9,98.8%,98.1%,92.1%,75%,96.7%,97.9%,113%,100%,55.4%,94.8%,89.4%,97.8%,85.9%,98.2%,84.6%,102%,88.6%
Cn1cc(C(=O)c2nc(-c3c[nH]c4ccc(Br)cc34)no2)c2cc(F)ccc21,84.9%,81.5,95.7,103%,97%,85.4%,90.5%,104%,103%,98.3%,106%,102%,96.1%,89%,109%,99.2%,97.6%,99.1%,99.7%,100%
COc1cc2nc(N3CCCC3)nc(Nc3ccccc3)c2cc1OC,2.6% (active),29.2,19.3,16.3%,-42.1% (active),-25.9% (active),-53% (active),-39.8% (active),-90.5% (active),-84.1% (active),9.82% (active),-11.6% (active),-85.9% (active),-69.4% (active),-84.5% (active),-0.197% (active),-63.2% (active),-87.4% (active),-84.2% (active),-70.7% (active)
NC(=O)c1cc(Br)ccc1NC(=O)/C=C/c1ccccc1,62%,66.9,76.1,99%,17.1%,57%,-24.9% (active),33.2%,65.7%,-4.22% (active),-5.67% (active),15%,96.5%,45.3%,39.3%,43.5%,51.3%,9.78% (active),49.1%,28.3%
CCN(CC)c1ccc(/C=N\NC(=O)/C=C/C=C/c2ccc3c(c2)OCO3)c(O)c1,49.7%,49.5,31.2,28.5%,19.8%,48.4%,12.5%,53.3%,47.2%,39.9%,53.2%,17.6%,56.5%,43.2%,72.6%,33.7%,41.7%,22.7%,24.2%,36.4%
Cc1ccc(NC(=O)C2CCC(CN3CCN(C)CC3)CC2)cc1Nc1nccc(-c2cccnc2)n1 (stereo not given),96.1%,99.8,95.9,105%,101%,85.5%,129%,114%,98.7%,94.4%,100%,58.3%,104%,101%,96%,100%,101%,63.4%,115%,98.8%
CC[C@]1(O)C[C@@H]2CN(CCc3c([nH]c4ccccc34)[C@@](C(=O)OC)(c3cc4c(cc3OC)N(C)[C@H]3[C@@](O)(C(N)=O)[C@H](O)[C@]5(CC)[C@@H]6C[C@@H]6CN6CC[C@]43[C@@H]65)C2)C1,32.7%,44.2,55.4,24.1%,8.06% (active),19.3%,-32.3% (active),12.7%,18%,-44.3% (active),4.49% (active),11.8%,85.5%,2.3% (active),60.4%,30.8%,15.8%,7.92% (active),53.6%,1.22% (active)
